Measurements reported in PubChem BioAssay (NCI).
Compounds without any hit were thinned out: in the full panel of roughly 79,000, 15% have a hit. Active and inactive are the calls of the source. Cut-off read from the data, not from the text of the source: active = growth inhibition above about 70%; inactive = the rest.

How the values were obtained:
[1] = NCI Yeast Anticancer Drug Screen. Data for the wt2 strain (AID 169);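 note: 0% = growth of vehicle-treated yeast cultures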; details: S. cerevisiae wt2 strain growth inhibition, active compounds read high
Procedure, shortened: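 Yeast cells were exposed to test compounds, and growth inhibition was measured relative to vehicle-treated controls.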

[2] = NCI Yeast Anticancer Drug Screen. Data for the mlh1 strain (AID 171);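 note: 0% = growth of vehicle-treated control cultures of the same strain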; details: S. cerevisiae mlh1 strain growth inhibition, active compounds read high
Procedure, shortened: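 Yeast carrying a defined genetic alteration in DNA damage repair or cell cycle control were exposed to test compounds. Growth inhibition was measured relative to vehicle-treated controls.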

[3] = NCI Yeast Anticancer Drug Screen. Data for the sgs1 strain (AID 173);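 note: 0% = growth of vehicle-only control cultures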; details: S. cerevisiae sgs1 mutant, active compounds read high
Procedure, shortened: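 Yeast mutant strains carrying defined defects in DNA damage repair or cell cycle control were exposed to test compounds. Growth inhibition was scored against vehicle-treated controls.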

[4] = NCI Yeast Anticancer Drug Screen. Data for the mlh1 rad18 strain (AID 175); details: S. cerevisiae mlh1 rad18 strain growth inhibition, active compounds read high
Procedure, shortened: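 Growth inhibition of the yeast strain was measured after compound exposure and expressed relative to vehicle-treated controls. The strain carries defined defects in DNA damage repair.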

[5] = NCI Yeast Anticancer Drug Screen. Data for the rad18 strain (AID 177); details: S. cerevisiae rad18 mutant growth inhibition, active compounds read high
Procedure, shortened: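 Yeast carrying a defined DNA damage repair alteration were exposed to compounds. Growth inhibition was expressed relative to vehicle-treated controls.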

[6] = NCI Yeast Anticancer Drug Screen. Data for the rad52 strain (AID 147);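 note: 0% = growth of vehicle-treated control cultures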; details: S. cerevisiae rad52 mutant growth inhibition, active compounds read high
Procedure, shortened: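 Yeast strain carrying a DNA damage repair alteration was exposed to test compounds. Growth inhibition was measured relative to vehicle-treated controls.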

[7] = NCI Yeast Anticancer Drug Screen. Data for the wt1 strain (AID 149);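 note: 0% = growth of vehicle-treated wt1 cultures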; details: S. cerevisiae wt1 strain (SPY 50644) growth inhibition, active compounds read high
Procedure, shortened: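 wt1 yeast, compound-treated; % growth inhibition vs vehicle control.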

[8] = NCI Yeast Anticancer Drug Screen. Data for the rad50EPP+ strain (AID 151);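 note: 0% = growth of vehicle-treated control cultures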; details: S. cerevisiae rad50 mutant strain, active compounds read high
Procedure, shortened: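 Yeast strain carrying rad50 alteration (rad50EPP+) exposed to compounds; growth inhibition measured relative to vehicle-treated controls.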

[9] = NCI Yeast Anticancer Drug Screen. Data for the mgt1 strain (AID 153); details: S. cerevisiae mgt1 mutant growth inhibition, active compounds read high
Procedure, shortened: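 Yeast mgt1 strain (DNA repair/cell-cycle alteration panel) exposed to compounds; growth inhibition measured relative to vehicle-treated controls.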

[10] = NCI Yeast Anticancer Drug Screen. Data for the rad50 strain (AID 155);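 note: 0% = growth of vehicle-only cultures of the same strain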; details: S. cerevisiae rad50 strain growth inhibition, active compounds read high
Procedure, shortened: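 Genetically altered yeast (DNA repair pathway); compound treatment; growth inhibition vs vehicle ctrl.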

[11] = NCI Yeast Anticancer Drug Screen. Data for the mec2-1 strain (AID 157); details: S. cerevisiae mec2-1 strain, active compounds read high
Procedure, shortened: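 mec2-1 yeast strain, carrying an alteration in DNA damage repair or cell cycle control, was exposed to compounds; growth inhibition was measured relative to vehicle-treated controls.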

[12] = NCI Yeast Anticancer Drug Screen. Data for the rad14 strain (AID 159);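 note: 0% = growth of vehicle-treated control cultures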; details: S. cerevisiae rad14 strain growth inhibition, active compounds read high
Procedure, shortened: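 Test compounds were applied to a repair-deficient yeast strain. Its growth was then compared with that of cultures given vehicle alone, and inhibition was expressed relative to those controls.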

[13] = NCI Yeast Anticancer Drug Screen. Data for the cln2 rad14 strain (AID 165);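 note: 0% = growth equal to vehicle treated cultures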; details: S. cerevisiae cln2 rad14 strain, active compounds read high
Procedure, shortened: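 Yeast carrying cln2 and rad14 alterations (cell cycle control and DNA damage repair) were exposed to compounds. Growth inhibition was measured against vehicle-treated controls.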

[14] = NCI Yeast Anticancer Drug Screen. Data for the bub3 strain (AID 167); details: S. cerevisiae bub3 mutant strain, active compounds read high
Procedure, shortened: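 Yeast carrying a defined mutation is treated with each compound, and growth is compared with that of vehicle-exposed cells to give inhibition.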

[15] = NCI Yeast Anticancer Drug Screen. Data for the sgs1 mgt1 strain (AID 161);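 note: 0% = growth of cultures given vehicle only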; details: S. cerevisiae sgs1 mgt1 strain, active compounds read high
Procedure, shortened: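 Percent growth inhibition was derived by comparing compound-exposed mutant yeast with vehicle-exposed cultures. The strain carries alterations in DNA damage repair.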

[16] = at 5.0 µM (retest, dose inferred, filed as 0.5)
[17] = at 50.0 µM (retest, dose inferred, filed as 5.0)

Measured: growth inhibition

O=C1C2=C(c3ccccc31)C(c1ccccc1)N1C(=O)CSC1=N2 (stereo not drawn)
inactive: [1]; at 33.0 µM 44% | [2]; at 1.2 µM 3% | [2]; at 3.7 µM -8% | [2]; at 11.0 µM 1% | [2]; at 33.0 µM 32% | [3]; at 1.2 µM -8% | [3]; at 3.7 µM -14% | [3]; at 11.0 µM 13% | [3]; at 33.0 µM 41% | [4]; [16] -27% | [4]; [17] 42% | [4]; at 50.0 µM 51% | [5]; at 1.2 µM -1% | [5]; at 3.7 µM 10% | [5]; at 11.0 µM 14% | [5]; at 33.0 µM 31%
active: [1]; at 100.0 µM 82% | [2]; at 100.0 µM 84% | [3]; at 100.0 µM 77% | [5]; at 100.0 µM 72%

Cc1ccc(NC(=O)CCC(=O)C(C)C(=O)c2ccccc2)c(C)c1 (stereo not drawn)
inactive: [6]; at 1.2 µM 1% | [6]; at 3.7 µM 1% | [6]; at 11.0 µM 3% | [6]; at 33.0 µM 1% | [6]; at 100.0 µM -1% | [7]; at 1.2 µM -1% | [7]; at 3.7 µM -1% | [7]; at 11.0 µM -1% | [7]; at 33.0 µM -1% | [7]; at 100.0 µM -3% | [8]; at 1.2 µM -2% | [8]; at 3.7 µM 0% | [8]; at 11.0 µM 1% | [8]; at 33.0 µM 0% | [8]; at 100.0 µM 5% | [9]; at 1.2 µM 0% | [9]; at 3.7 µM 5% | [9]; at 11.0 µM 1% | [9]; at 33.0 µM 0% | [9]; at 100.0 µM -5% | [10]; at 1.2 µM 1% | [10]; at 3.7 µM -6% | [10]; at 11.0 µM 3% | [10]; at 33.0 µM 3% | [10]; at 50.0 µM -41.7% | [10]; at 100.0 µM -1% | [11]; at 1.2 µM -3% | [11]; at 3.7 µM -5% | [11]; [16] 12% | [11]; at 11.0 µM 1% | [11]; at 33.0 µM -2% | [11]; [17] 39% | [11]; at 50.0 µM -1.6% | [11]; at 100.0 µM -3% | [12]; at 1.2 µM 0% | [12]; at 3.7 µM 2% | [12]; at 11.0 µM 1% | [12]; at 33.0 µM 2% | [12]; at 100.0 µM 2% | [13]; [16] -3% | [13]; [17] 11% | [13]; at 50.0 µM -12.9% | [14]; at 1.2 µM -1% | [14]; at 3.7 µM -2% | [14]; [16] -15% | [14]; at 11.0 µM -2% | [14]; at 33.0 µM -5% | [14]; [17] -10% | [14]; at 50.0 µM 0.65% | [14]; at 100.0 µM -5% | [1]; at 1.2 µM -2% | [1]; at 3.7 µM -1% | [1]; at 11.0 µM -1% | [1]; at 33.0 µM -2% | [1]; at 100.0 µM -4% | [2]; at 1.2 µM -2% | [2]; at 3.7 µM -1% | [2]; at 11.0 µM -1% | [2]; at 33.0 µM -1% | [2]; at 100.0 µM 0% | [3]; at 1.2 µM 0% | [3]; at 3.7 µM -1% | [3]; at 11.0 µM -3% | [3]; at 33.0 µM -1% | [3]; at 100.0 µM -1% | [4]; [16] 6% | [4]; [17] 3% | [4]; at 50.0 µM 6.15% | [5]; at 1.2 µM -1% | [5]; at 3.7 µM -1% | [5]; at 11.0 µM -1% | [5]; at 33.0 µM -3% | [5]; at 100.0 µM -1%
active: [10]; [16] 91% | [10]; [17] 92%

CC1=NN(C(=O)c2ccccc2O)C(=O)/C1=C/c1ccco1
active: [6]; at 11.0 µM 76% | [6]; at 33.0 µM 92% | [6]; at 100.0 µM 96% | [7]; at 11.0 µM 70% | [7]; at 33.0 µM 90% | [7]; at 100.0 µM 95% | [8]; at 100.0 µM 93% | [9]; at 33.0 µM 88% | [9]; at 100.0 µM 96% | [10]; at 33.0 µM 89% | [10]; [17] 89% | [10]; at 50.0 µM 87.5% | [10]; at 100.0 µM 95% | [11]; at 11.0 µM 75% | [11]; at 33.0 µM 91% | [11]; [17] 93% | [11]; at 50.0 µM 87.2% | [11]; at 100.0 µM 96% | [12]; at 33.0 µM 89% | [12]; at 100.0 µM 96% | [15]; [17] 90% | [15]; at 50.0 µM 87.3% | [13]; [17] 90% | [13]; at 50.0 µM 83.5% | [14]; at 11.0 µM 91% | [14]; at 33.0 µM 95% | [14]; [17] 94% | [14]; at 50.0 µM 87% | [14]; at 100.0 µM 97% | [1]; at 11.0 µM 80% | [1]; at 33.0 µM 92% | [1]; at 100.0 µM 96% | [3]; at 33.0 µM 85% | [3]; at 100.0 µM 92% | [4]; [17] 94% | [4]; at 50.0 µM 82.5%
inactive: [6]; at 1.2 µM 1% | [6]; at 3.7 µM 16% | [7]; at 1.2 µM 21% | [7]; at 3.7 µM 30% | [8]; at 1.2 µM 9% | [8]; at 3.7 µM 45% | [8]; at 11.0 µM 49% | [8]; at 33.0 µM 48% | [9]; at 1.2 µM -5% | [9]; at 3.7 µM 27% | [9]; at 11.0 µM 65% | [10]; at 1.2 µM -3% | [10]; at 3.7 µM 17% | [10]; [16] 11% | [10]; at 11.0 µM 64% | [11]; at 1.2 µM -4% | [11]; at 3.7 µM 2% | [11]; [16] 19% | [12]; at 1.2 µM -1% | [12]; at 3.7 µM 15% | [12]; at 11.0 µM 69% | [15]; [16] 2% | [13]; [16] 28% | [14]; at 1.2 µM 40% | [14]; at 3.7 µM 52% | [14]; [16] 43% | [1]; at 1.2 µM 11% | [1]; at 3.7 µM 31% | [3]; at 1.2 µM 7% | [3]; at 3.7 µM 44% | [3]; at 11.0 µM 67% | [4]; [16] 27%
